Data from PubChem BioAssay.
“And” between values parts separate entries of the source, which are not always exact repeats. Equal entries are not always repeated. The source made the active and inactive calls.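 The calls were made as follows, unless noted: active = compounds whose cell count with miR-34 switched on is under 0.7 times the count with it off; inactive = the rest.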

How the values were obtained:
[1] = EMT-state selective cytotoxicity in co-culture – imaging, PC-3E GFP, TEM4-18 mCherry, primary screen (AID 1345086;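 active = compounds killing one labelled cell type while sparing the other, by normalised counts and ratio limits, not self-fluorescent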;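 as to all read-outs here: cells exposed to compound for 72 h before imaging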;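 as to red/green cell ratio (normalised): normalised mesenchymal count divided by normalised epithelial count so high means epithelial killing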); details: PC-3E GFP / TEM4-18 mCherry co-culture, imaging cell counts, at 1 µM; for red/green cell ratio (normalised): actives lie on both sides, counts scaled to control wells, 1 = unselective
[2] = viability loss with induced miR-34 in A549 – imaging, A549 dox-inducible miR-34, nuclei and caspase counts, primary screen (AID 1347080); details: A549 miR-34 inducible, Hoechst nuclei count, 48 h
[3] = P. berghei load reduction in hepatocytes – cell-based, HepG2, luciferase luminescence, HepG2 viability, primary screen (AID 624349; in the data active = parasite load remaining mostly below about 12%, no sharp cut-off; inactive = mostly above about 10%;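 also: 100% = mean of DMSO negative control wells on the same plate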); details: P. berghei liver stage in HepG2, luciferase luminescence, concentration not given here; parasite load remaining: stronger effect = lower value; viability: measured here: HepG2 viability without parasites
[4] = compounds altering circadian rhythm period length – cell-based, LOPAC library, luminescence reporter (AID 2774; call rule not given here;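 also: values are relative to mean of DMSO wells on each plate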); details: circadian reporter cells, at 7 µM, actives lie on both sides
[5] = tested on: Hepatitis C virus NS3 helicase; assay: blockers of NS3h binding to ssDNA – biochemical, fluorescence polarization, LOPAC1280 library, primary screen (AID 687035; in the data active = inhibition above about 37%); details: Purified HCV NS3 helicase, Cy5-dT15 ssDNA binding fluorescence polarization; stronger effect = higher value; concentration not given here
[6] = compounds altering Cy5-DNA-NS3h complex signal – biochemical, LOPAC1280, artefact control for HCV NS3 helicase inhibitor project (AID 687037; call rule not given here); details: Cy5-DNA-NS3h complex fluorescence interference counterscreen
[7] = blockers of cellular phospholipid synthesis – cell-based, LOPAC library, screen 4, primary screen (AID 1347384; call rule not given here); details: animal cells, phospholipid biosynthesis inhibition screen; at 10 µM
[8] = galactose survival enhancers in mitochondrial complex I cybrids – cell-based, galactose medium, ATP luminescence, primary screen (AID 1645843;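 active = z-score of at least 1.8 in each of two replicates, scored against plate mean and spread of sample wells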;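 also: positive z means more ATP and so rescue of galactose-driven cybrid death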); details: complex I mutant cybrid cells, 72 h, stronger effect = higher value
[9] = MELAS cybrid and Rieske KO viability enhancers – cell-based, MELAS cybrids, Rieske KO mouse fibroblasts, CellTiter-Glo, primary screen (AID 1508586;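 active = mean z-score across replicates of 1.96 or higher in either the MELAS or the Rieske mutant cell line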;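 also: z relative to plate mean and SD of compound and empty wells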); details: low glucose
[10] = target: NAD(+) hydrolase SARM1 (Homo sapiens) (UniProt Q6SZW1); assay: blocking NAD cleavage by SARM1 SAM-TIR – cell lysate, NAD-Glo luminescence (AID 1508614;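 active = compound whose remaining NAD level is above about 45 nM, limit read from the data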;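 also: higher remaining NAD means stronger inhibition of SARM1 NADase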); details: SAM-TIR HEK293T lysate NADase, at 1 µM, stronger effect = higher value
Chain of NAD(+) hydrolase SARM1 (Homo sapiens) (Q6SZW1 whole entry, looked up, the tested form may be a part): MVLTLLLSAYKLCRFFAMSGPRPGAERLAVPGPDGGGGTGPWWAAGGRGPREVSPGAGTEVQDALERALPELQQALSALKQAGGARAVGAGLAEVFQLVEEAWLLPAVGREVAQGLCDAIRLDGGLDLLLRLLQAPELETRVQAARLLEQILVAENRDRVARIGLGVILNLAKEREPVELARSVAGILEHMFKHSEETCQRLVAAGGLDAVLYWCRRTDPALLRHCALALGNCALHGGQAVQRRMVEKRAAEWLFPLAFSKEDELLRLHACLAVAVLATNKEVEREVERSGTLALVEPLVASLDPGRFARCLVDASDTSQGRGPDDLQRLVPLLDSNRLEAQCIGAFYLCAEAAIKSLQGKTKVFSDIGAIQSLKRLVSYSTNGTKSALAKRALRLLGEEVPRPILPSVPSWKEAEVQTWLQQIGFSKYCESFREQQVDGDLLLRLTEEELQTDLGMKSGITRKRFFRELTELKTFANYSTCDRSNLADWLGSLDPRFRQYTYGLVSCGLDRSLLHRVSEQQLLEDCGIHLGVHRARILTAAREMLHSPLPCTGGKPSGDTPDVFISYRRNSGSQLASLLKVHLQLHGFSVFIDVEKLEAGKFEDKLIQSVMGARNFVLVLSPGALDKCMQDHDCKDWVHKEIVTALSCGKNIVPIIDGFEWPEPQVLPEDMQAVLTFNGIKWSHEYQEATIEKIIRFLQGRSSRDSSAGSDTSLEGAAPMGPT

[11] = target: Mitogen-activated protein kinase 7 (Homo sapiens) (UniProt Q13164); assay: Gal4-ERK5 driven luciferase induction – cell-based, HTS, primary screen (AID 1508626;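 active = luciferase signal above three times the same-plate solvent-only control wells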;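 also: luciferase driven by Gal4-ERK5 fusion binding five Gal4 sites before minimal TATA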); details: HeLa Gal4-ERK5 transactivation, 18 h, at 5 µM, stronger effect = higher value
Chain of Mitogen-activated protein kinase 7 (Homo sapiens) (Q13164 whole entry, looked up, the tested form may be a part): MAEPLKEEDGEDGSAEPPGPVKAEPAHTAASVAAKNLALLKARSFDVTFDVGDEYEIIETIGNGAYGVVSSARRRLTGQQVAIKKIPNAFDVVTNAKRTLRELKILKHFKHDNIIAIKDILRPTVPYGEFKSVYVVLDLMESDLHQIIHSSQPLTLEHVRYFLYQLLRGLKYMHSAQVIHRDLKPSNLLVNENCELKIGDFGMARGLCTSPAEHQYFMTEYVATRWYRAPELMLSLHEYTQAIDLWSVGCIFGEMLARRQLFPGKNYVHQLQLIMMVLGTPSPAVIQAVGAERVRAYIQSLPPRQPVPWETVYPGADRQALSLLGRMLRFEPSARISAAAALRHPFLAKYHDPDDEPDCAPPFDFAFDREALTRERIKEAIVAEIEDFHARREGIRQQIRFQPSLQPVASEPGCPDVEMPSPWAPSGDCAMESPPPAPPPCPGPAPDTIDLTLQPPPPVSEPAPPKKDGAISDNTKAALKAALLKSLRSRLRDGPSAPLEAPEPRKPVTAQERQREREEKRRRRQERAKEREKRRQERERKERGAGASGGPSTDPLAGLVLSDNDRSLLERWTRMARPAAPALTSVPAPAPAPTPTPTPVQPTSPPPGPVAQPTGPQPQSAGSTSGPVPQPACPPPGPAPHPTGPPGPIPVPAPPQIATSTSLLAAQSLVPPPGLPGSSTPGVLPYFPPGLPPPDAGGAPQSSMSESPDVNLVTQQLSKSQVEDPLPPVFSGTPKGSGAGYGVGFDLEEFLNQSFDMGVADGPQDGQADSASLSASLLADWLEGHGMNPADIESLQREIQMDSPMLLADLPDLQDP

[12] = measured here: epithelial PC-3E GFP cell survival
[13] = measured here: mesenchymal TEM4-18 mCherry cell survival
[14] = stronger effect = lower value, cell number ratio, induced over uninduced
[15] = measured here: relative caspase fold change +Dox/-Dox
[16] = measured here: total cells with miR-34 induction, stronger effect = lower value
[17] = measured here: total cells without miR-34 induction
[18] = MELAS cybrid survival, CellTiter-Glo 48 h, stronger effect = higher value
[19] = Rieske KO mouse fibroblast survival, CellTiter-Glo 72 h

Structure (SMILES)	red/green cell ratio (normalised) [1]	normalised cell number [1, 12]	normalised cell number [1, 13]	fold change [2, 14]	fold change [2, 15]	cell count [2, 16]	cell count [2, 17]	parasite load remaining [3]	viability [3]	period change [4]	inhibition [5]	fluorescence ratio (interference) [6]	outcome [7]	z-score [8]	z-score [9, 18]	z-score [9, 19]	remaining NAD [10]	luciferase signal [11]
O=C(O)c1ccccc1-c1c2cc(I)c(=O)c(I)c-2oc2c(I)c(O)c(I)cc12	0.52 (inactive)	0.98	0.5	0.927 (inactive)	0.976	9160	9880	–	–	–	–	–	–	–	–	–	–	–
O=C1c2c(O)cccc2[C@@H](O[C@@H]2O[C@H](CO)[C@H](O)[C@@H](O)[C@H]2O)c2cc(CO)cc(O)c21	0.78 (inactive)	1.12	0.88	0.925 (inactive)	0.87	8450	9140	–	–	–	–	–	–	–	–	–	–	–
C[C@]12CCC(=O)C=C1[C@@H]1C[C@@H]1C1C2CC[C@@]2(C)C1[C@@H]1C[C@@H]1[C@@]21CCC(=O)O1 (stereo partly drawn)	0.65 (inactive)	1.4	0.91	1.02 (inactive)	0.868	7990	7840	–	–	–	–	–	–	–	–	–	–	–
CC(=O)OCC(=O)[C@@]1(O)CCC2C3CCC4=CC(=O)C=C[C@]4(C)[C@@]3(Cl)[C@@H](Cl)C[C@@]21C (stereo partly drawn)	1 (inactive)	1.2	1.2	0.864 (inactive)	1.22	6210	7190	–	–	–	–	–	–	–	–	–	–	–
O=c1[nH]cnc2c1ncn2C1O[C@H](CO)[C@@H](O)[C@H]1O (stereo partly drawn)	1.22 (inactive)	0.83	1.02	0.943 (inactive)	0.652	8910	9440	–	–	–	–	–	–	–	–	–	–	–
CC(=O)[C@@]12O[C@](C)(c3ccccc3)O[C@@H]1CC1C3CCC4=CC(=O)CC[C@]4(C)C3CC[C@@]12C (stereo partly drawn)	1.21 (inactive)	1.05	1.26	0.858 (inactive)	1.15	5100	5940	–	–	–	–	–	–	–	–	–	–	–
Cc1cc(=O)c(C(=O)N[C@@H](C(=O)N[C@@H]2C(=O)N3C(C(=O)O)=C(CSc4nnnn4C)CSC23)c2ccc(O)cc2)c[nH]1 (stereo partly drawn)	0.9 (inactive)	1.24	1.12	0.93 (inactive)	0.887	8940	9610	–	–	–	–	–	–	–	–	–	–	–
C[C@@H]1CC2C3CCC4=CC(=O)C=C[C@]4(C)[C@@]3(F)[C@@H](O)C[C@]2(C)[C@@]1(O)C(=O)CO (stereo partly drawn)	1.24 (inactive)	1.34	1.66	0.825 (inactive)	2.2	7310	8850	152% (inactive) and 64.1% (inactive)	77.2% and 87.1%	–	–	–	–	–	–	–	–	–
C[C@]12C=CC(=O)C=C1CCC1C2[C@@H](O)C[C@@]2(C)C1CC[C@]2(O)C(=O)COP(=O)(O)O (stereo partly drawn)	1.33 (inactive)	0.86	1.15	0.855 (inactive)	1.09	6110	7150	–	–	–	–	–	–	–	–	–	–	–
CN1C2CCC1CC(OC(=O)c1c[nH]c3ccccc13)C2 (stereo not drawn)	1.09 (inactive)	0.93	1.02	0.997 (inactive) and 0.976 (inactive) and 0.922 (inactive)	1.28 and 0.664 and 2.09	10100 and 8850 and 6980	10100 and 9070 and 7570	–	–	0.005 h (inactive)	0% (inactive)	1 (inactive)	inactive	-0.34 (inactive) and 0.77 (inactive)	–	–	–	–
O=C(O)c1ccccc1	1.1 (inactive)	1.23	1.35	0.957 (inactive) and 0.932 (inactive)	0.544 and 1.69	8250 and 11300	8620 and 12100	29.9% (inactive)	83.9%	–	–	–	–	–	-0.248 (inactive)	-0.209	10 nM (inactive)	36 AU (inactive)
NCCCNCCCCNCCCN	1.05 (inactive)	0.96	1	0.928 (inactive)	0.993	10300	11100	–	–	-0.16 h (inactive)	-1% (inactive)	1 (inactive)	inactive	-0.2 (inactive)	–	–	–	–
N=C(N)SCCN	0.88 (inactive)	1.12	0.98	0.958 (inactive) and 1.11 (inactive)	2.51 and 0.757	9240 and 6110	9640 and 5490	–	–	-0.04 h (inactive)	-3% (inactive)	1 (inactive)	inactive	-0.855 (inactive)	–	–	–	96 AU (inactive)
CO[C@@]12[C@@H]3NC3CN1C1=C(C(=O)C(N)=C(C)C1=O)[C@@H]2COC(N)=O (stereo partly drawn)	1.09 (inactive)	1.03	1.13	0.986 (inactive)	0.958	1840	1870	0.12% (inactive)	22.5%	–	–	–	–	–	–	–	–	–
CC(C)Cc1ccc([C@H](C)C(=O)O)cc1	0.85 (inactive)	0.93	0.79	1.1 (inactive) and 0.885 (inactive)	1.11 and 1.2	10400 and 9190	9420 and 10400	89.2% (inactive)	95.1%	-0.055 h (inactive)	-6% (inactive)	0.9 (inactive)	inactive	0.53 (inactive)	0.343 (inactive)	-0.398	26 nM (inactive)	–
CC(=O)[C@H]1CCC2C3CC=C4C[C@@H](OC(=O)CCC(=O)O)CC[C@]4(C)C3CC[C@@]21C (stereo partly drawn)	0.87 (inactive)	1.07	0.93	0.903 (inactive)	0.914	8450	9360	–	–	–	–	–	–	–	–	–	–	–
